The record followed here is PubChem BioAssay (NCATS).

The nature of test [1]: High Content Imaging Cell-Based qHTS for Inhibitors of the mTORC1 Signaling Pathway in MEF (Tsc2-/-, p53-/-) Cells (AID 2666).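 Note: percent of cells scored positive for phospho-rpS6 Ser235/236 immunostaining by imaging.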 The method, boiled down:
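Phospho-rpS6 (Ser235/236) immunofluorescence, normalized and scored as % positive cells using rapamycin and DMSO controls, was read in empty-vector Tsc2-/-, p53-/- MEFs after 24 h compound exposure at 37 C; propidium iodide counted cells.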
For orientation: qHTS replaces the single test concentration by a dilution series.

A short description of test [2]: High Content Imaging Cell-Based qHTS for Inhibitors of the mTORC1 Signaling Pathway in MEF Cells (AID 2667). Note: potency is the fitted concentration of half-maximal effect. The method, boiled down:
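WT MEFs (Tsc2-/-, p53-/- re-expressing Tsc2), in DMEM + 10% FBS, were treated with compound for 24 h at 37 C. Cells were then fixed and stained for phospho-rpS6 Ser235/236 with propidium iodide as cell count. Values are % positive cells, with thresholds set against rapamycin-treated cells.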

Test [3] can be described thus: Cytometry Cell-Based qHTS for Inhibitors of the mTORC1 Signaling Pathway in MEF cells (AID 2668). Note: potency is the fitted concentration of half-maximal effect. A digest of the protocol: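 Pathway inhibition in WT Tsc2-rescued Tsc2-/-, p53-/- MEFs is measured as the Alexa-488 phospho-rpS6 to propidium iodide intensity ratio after 24 hrs of compound at 37 degree Celsius. PI-stained cell number gives viability.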
Test [4] deals with Ubiquitin carboxyl-terminal hydrolase 2 (Homo sapiens) (UniProt O75604). In words: qHTS Validation Assay for Inhibitors of Ubiquitin-specific Protease USP2a Using CHOP2 as the Reporter (AID 463106). A digest of the protocol: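 USP2 core (10 nM final) was preincubated with compound 30 min at RT in pH 8.0 Tris/CaCl2/beta-ME/CHAPS buffer. Ub-CHOP2 and reporter substrate (25 nM final each) were then added, with fluorescence (Ex 485/Em 531) read after 60 min. Data were normalized to NEM full inhibition and fitted to concentration-response curves.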
Sequence of Ubiquitin carboxyl-terminal hydrolase 2 (Homo sapiens) (O75604 whole entry, looked up): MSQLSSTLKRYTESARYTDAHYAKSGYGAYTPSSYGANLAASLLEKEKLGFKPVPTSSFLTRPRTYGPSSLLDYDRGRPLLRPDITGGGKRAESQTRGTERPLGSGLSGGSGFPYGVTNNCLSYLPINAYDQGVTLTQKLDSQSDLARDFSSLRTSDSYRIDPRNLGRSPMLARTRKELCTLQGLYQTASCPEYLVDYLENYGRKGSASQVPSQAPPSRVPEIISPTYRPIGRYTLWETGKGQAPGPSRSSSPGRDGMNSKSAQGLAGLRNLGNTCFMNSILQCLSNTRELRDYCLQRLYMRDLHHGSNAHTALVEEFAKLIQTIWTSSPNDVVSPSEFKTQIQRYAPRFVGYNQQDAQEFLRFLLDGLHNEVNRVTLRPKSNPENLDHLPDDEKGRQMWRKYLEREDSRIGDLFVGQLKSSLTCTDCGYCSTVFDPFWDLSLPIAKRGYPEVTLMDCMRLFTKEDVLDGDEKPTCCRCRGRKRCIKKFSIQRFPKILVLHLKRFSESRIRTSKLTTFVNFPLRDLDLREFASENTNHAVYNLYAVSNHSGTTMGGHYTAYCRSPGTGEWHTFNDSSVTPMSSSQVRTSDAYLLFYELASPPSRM

The target in test [5] is DNA polymerase III PolC-type (Bacillus subtilis (strain 168)) (UniProt P13267). As to the kind of experiment: qHTS Validation Assay for the Inhibitors of DNA Replication in Gram-Positive Bacteria (AID 485295).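 Note: reconstituted holoenzyme with PolC plus beta clamp SSB and primase; PicoGreen fluorescence of double-stranded DNA made on primed circular M13 template; series mostly up to about 57 µM.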 A digest of the protocol:
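Primed replication of single-stranded M13Gori by a four-protein B. subtilis holoenzyme is measured at room temperature. Double-stranded product is quantified by PicoGreen fluorescence after an EDTA stop; inhibition is scaled between DMSO and EDTA controls.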

Test [6] deals with Tumor susceptibility gene 101 protein (Homo sapiens) (UniProt Q99816). As to the kind of experiment: qHTS Validation Assay for Iinhibitors of HIV-1 Budding by Blocking the Interaction of PTAP/TSG101 (AID 485342; calls by dose curve). The method, boiled down:
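Fluorescence anisotropy measured PTAP-Tsg101 interaction. Final concentrations were 10 uM protein domain and 50 nM labeled peptide, equilibrated 20 min at room temperature.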

Test [7] deals with Beta-2 adrenergic receptor (Homo sapiens) (UniProt P07550). As to the kind of experiment: qHTS validation assay of beta-arrestin-biased ligands of beta2-adrenergic receptor (AID 485366). A digest of the protocol:
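Tango cells expressing recombinant beta2-AR and beta-arrestin with tTA-driven luciferase, in DMEM with 1% FBS. Compounds were titrated up to 46 microM for 18 hr at 37 degrees C. Luminescence was read 15 min after substrate; curves were fitted and class-assigned.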

In test [8] the target is Thioredoxin reductase 1, cytoplasmic (Rattus norvegicus) (UniProt O89049). In words: qHTS Assay for Substrates of Mammalian Selenoprotein Thioredoxin Reductase 1 (TrxR1) (AID 488772).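 Note: NADPH fluorescence in the first read after selenite addition and not the 8 min delta; series mostly up to about 57 µM; a drop in NADPH fluorescence below the no-compound background marks a TrxR1 substrate.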 The method, boiled down:
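Quantitative HTS in Tris-HCl buffer at pH 7.5 with EDTA and Tween-20, using rat TrxR1, 400 uM NADPH and 400 uM selenite (final). A fall in initial NADPH fluorescence relative to background marked substrate behaviour.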

The target in test [9] is Flap endonuclease 1 (Homo sapiens) (UniProt P39748). In words: qHTS Validation Assay for the Inhibitors of Human Flap endonuclease 1 (FEN1) (AID 488816). A digest of the protocol: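 Human FEN1 (10 nM) preincubated 15 min at room temperature with compounds, then flap DNA substrate added at 50 nM final. Fluorescence read at 0 and 15 min; concentration-response fitted with four-parameter Hill equation.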
Sequence of Flap endonuclease 1 (Homo sapiens) (P39748 whole entry, looked up): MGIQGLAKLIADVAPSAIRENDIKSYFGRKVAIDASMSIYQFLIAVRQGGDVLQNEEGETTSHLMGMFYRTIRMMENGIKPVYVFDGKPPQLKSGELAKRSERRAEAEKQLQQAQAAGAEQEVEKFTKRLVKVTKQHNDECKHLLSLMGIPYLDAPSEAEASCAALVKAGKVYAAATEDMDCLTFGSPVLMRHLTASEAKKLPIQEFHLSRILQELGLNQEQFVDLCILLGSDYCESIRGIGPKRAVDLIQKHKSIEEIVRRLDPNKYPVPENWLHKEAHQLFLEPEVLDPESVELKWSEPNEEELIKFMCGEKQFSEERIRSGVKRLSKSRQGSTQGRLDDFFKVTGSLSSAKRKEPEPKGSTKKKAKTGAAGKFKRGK

Test [10] concerns the target M-phase phosphoprotein 8 (Homo sapiens) (UniProt Q99549). In words: qHTS Validation Assay for Inhibitors for MPP8 Chromodomain Interactions with Methylated Histone Tails (AID 488949). Note: nearly all actives have a fitted effect of over 55% in size. Note: potency is the fitted concentration of half-maximal effect. The method, boiled down:
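Disruption of the preformed MPP8–trimethyl-H3K9 peptide complex (both 50 nM, 30 min, RT) is measured after 30 min compound exposure, using AlphaScreen proximity beads; aurintricarboxylic acid titration serves as plate control.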

For test [11], the target named is Chromobox protein homolog 1 (Homo sapiens) (UniProt P83916). As to the kind of experiment: qHTS Validation Assay for Inhibitors of HP1-beta Chromodomain Interactions with Methylated Histone Tails (AID 488953). Note: nearly all actives have a fitted effect of over 50% in size. Note: potency is the fitted concentration of half-maximal effect. A digest of the protocol:
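50 nM HP1-beta + 50 nM biotin-H3(1-18)K9me3, PBS pH 7.4, 0.01% Tween-20, 30 min RT; compound added, 30 min RT; AlphaScreen beads 10 ug/mL final, 30 min dark; luminescence read.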

The nature of test [12]: Quantitative high throughput screen for delayed death inhibitors of the malarial parasite plastid, 96 hour incubation (AID 488745). Note: nearly all actives have a fitted effect of over 70% in size. Note: potency is the fitted concentration of half-maximal effect. The method, boiled down: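 Infected erythrocytes were added to compound in Albumax-supplemented RPMI 1640 at 0.1% parasitemia and 2% hematocrit (final), incubated 96 h at 37 C under 5% CO2, then luciferase reagent was added and luminescence measured.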

The nature of test [13]: Quantitative high throughput screen for delayed death inhibitors of the malarial parasite plastid, 48 hour incubation (AID 488752). Note: nearly all actives have a fitted effect of over 65% in size. Note: potency is the fitted concentration of half-maximal effect. The method, boiled down: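 Readout is firefly luciferase luminescence from a reporter integrated into the parasite genome, with lower signal taken as inhibited growth. Infected red cells (0.1% parasitemia, 2% hematocrit final) are cultured with compound for one 48 h cycle at 37 C.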

For test [14], the target named is ATP-dependent 6-phosphofructokinase (Trypanosoma brucei brucei) (UniProt O15648). In words: qHTS Validation Assay to Find Inhibitors of T. brucei phosphofructokinase (AID 485368). A digest of the protocol: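 Activity was read as ADP production by luminescence (ADP-Glo) after 45 min at room temperature. The enzyme was 1.25nM PFK in 0.1M TEA pH 8.0 with 0.5 mM F6P, 0.1mM ATP and 5 mM MgCl2. Compounds were titrated up to 57 uM and % activity normalized to no-enzyme and full-enzyme controls.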

For test [15], the target named is Thioredoxin reductase 1, cytoplasmic (Rattus norvegicus) (UniProt O89049). As to the kind of experiment: qHTS Assay for Inhibitors of Mammalian Selenoprotein Thioredoxin Reductase 1 (TrxR1) (AID 488773). Note: nearly all actives have a fitted effect of over 40% in size. Note: potency is the fitted concentration of half-maximal effect. The settings on record: Potency: inhibition. The method, boiled down:
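Steps: enzyme (90 nM) plus NADPH (400 uM final), 5 min at ~22 deg C; compound added, 15 min; selenite (400 uM final) added; fluorescence followed for 8 min. Concentration-response curves derived from the normalized delta values.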

A short description of test [16]: Cytometric Cell-Based qHTS for Inhibitors of the mTORC1 Signaling Pathway in MEF (Tsc2-/-, p53-/-) Cells (AID 2660).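 Note: percent of cells above a phospho-rpS6 to PI ratio cutoff in each well; series mostly up to about 38 µM.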 The method, boiled down: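 Tsc2-/-, p53-/- MEFs (empty vector) exposed to compound 24 h at 37 C, fixed, stained with Alexa-488 anti-phospho-rpS6 Ser235/236 and propidium iodide. Acumen laser scanning; phospho-S6/PI ratio thresholded against 7.5 nM rapamycin, reported as % positive cells.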

Test [17] can be described thus: Validation screen for small molecules that induce DNA re-replication in MCF 10A normal breast cells (AID 463097). Note: nearly all actives have a fitted effect of over 60% in size. The method, boiled down:
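DNA re-replication was detected as a rise in nuclei with elevated Hoechst fluorescence after a 48 hr compound exposure of MCF 10A cells at 37 C.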

Results filed as inconclusive are left out. Where a structure was tested more than once in an assay, its records may differ in their call. Activity calls are given as the source filed them. Unless noted, calls come from the whole dose curve; as a rule, active = well fitted curve in the direction sought with a large enough effect; inconclusive = small, poorly fitted or top-dose-only effect, or another doubt; inactive = no such curve, though single readings can be large; an effect the other way counts as inactive or inconclusive.

Sequence of Thioredoxin reductase 1, cytoplasmic (Rattus norvegicus) (O89049 whole entry, looked up): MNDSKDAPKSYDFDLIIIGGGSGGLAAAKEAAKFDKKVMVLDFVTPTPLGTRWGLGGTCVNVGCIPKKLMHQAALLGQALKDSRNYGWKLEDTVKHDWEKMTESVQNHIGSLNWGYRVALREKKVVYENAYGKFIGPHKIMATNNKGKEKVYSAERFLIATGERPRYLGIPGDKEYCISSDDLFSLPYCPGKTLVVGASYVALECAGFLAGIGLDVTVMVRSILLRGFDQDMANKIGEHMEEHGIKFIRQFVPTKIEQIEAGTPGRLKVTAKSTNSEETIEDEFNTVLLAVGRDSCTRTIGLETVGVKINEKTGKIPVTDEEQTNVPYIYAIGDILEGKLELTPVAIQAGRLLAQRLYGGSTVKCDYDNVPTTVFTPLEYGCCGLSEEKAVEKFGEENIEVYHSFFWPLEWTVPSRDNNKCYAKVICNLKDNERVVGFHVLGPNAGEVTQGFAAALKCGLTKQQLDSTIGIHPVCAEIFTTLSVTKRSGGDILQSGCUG
Sequence of Tumor susceptibility gene 101 protein (Homo sapiens) (Q99816 whole entry, looked up, the tested form may be a part): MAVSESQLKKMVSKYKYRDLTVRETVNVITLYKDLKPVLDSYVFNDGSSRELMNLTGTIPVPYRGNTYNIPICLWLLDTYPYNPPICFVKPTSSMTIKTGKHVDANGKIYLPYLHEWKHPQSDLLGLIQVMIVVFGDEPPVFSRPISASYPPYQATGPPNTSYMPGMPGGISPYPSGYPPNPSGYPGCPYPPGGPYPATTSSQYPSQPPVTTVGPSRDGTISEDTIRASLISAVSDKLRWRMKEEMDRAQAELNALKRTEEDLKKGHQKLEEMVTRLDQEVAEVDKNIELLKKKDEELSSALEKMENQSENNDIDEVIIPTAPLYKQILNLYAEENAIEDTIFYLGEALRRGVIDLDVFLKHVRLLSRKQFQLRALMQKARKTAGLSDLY
Sequence of Chromobox protein homolog 1 (Homo sapiens) (P83916 whole entry, looked up): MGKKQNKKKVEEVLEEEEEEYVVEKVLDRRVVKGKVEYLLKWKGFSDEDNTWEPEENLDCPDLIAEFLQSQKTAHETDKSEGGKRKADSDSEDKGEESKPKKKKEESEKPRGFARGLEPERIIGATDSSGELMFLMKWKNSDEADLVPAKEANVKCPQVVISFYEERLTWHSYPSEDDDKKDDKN
Sequence of Beta-2 adrenergic receptor (Homo sapiens) (P07550 whole entry, looked up): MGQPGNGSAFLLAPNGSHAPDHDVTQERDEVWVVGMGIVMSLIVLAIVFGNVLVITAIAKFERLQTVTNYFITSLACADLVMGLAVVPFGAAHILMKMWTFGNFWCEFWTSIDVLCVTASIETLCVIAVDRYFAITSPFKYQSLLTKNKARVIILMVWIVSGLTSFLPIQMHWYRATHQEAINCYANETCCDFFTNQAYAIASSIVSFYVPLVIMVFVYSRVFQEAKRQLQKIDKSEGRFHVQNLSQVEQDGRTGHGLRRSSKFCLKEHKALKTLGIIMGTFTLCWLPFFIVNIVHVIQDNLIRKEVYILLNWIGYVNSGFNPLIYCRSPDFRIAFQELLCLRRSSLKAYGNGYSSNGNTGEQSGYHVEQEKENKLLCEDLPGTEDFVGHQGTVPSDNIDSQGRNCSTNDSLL
Sequence of M-phase phosphoprotein 8 (Homo sapiens) (Q99549 whole entry, looked up): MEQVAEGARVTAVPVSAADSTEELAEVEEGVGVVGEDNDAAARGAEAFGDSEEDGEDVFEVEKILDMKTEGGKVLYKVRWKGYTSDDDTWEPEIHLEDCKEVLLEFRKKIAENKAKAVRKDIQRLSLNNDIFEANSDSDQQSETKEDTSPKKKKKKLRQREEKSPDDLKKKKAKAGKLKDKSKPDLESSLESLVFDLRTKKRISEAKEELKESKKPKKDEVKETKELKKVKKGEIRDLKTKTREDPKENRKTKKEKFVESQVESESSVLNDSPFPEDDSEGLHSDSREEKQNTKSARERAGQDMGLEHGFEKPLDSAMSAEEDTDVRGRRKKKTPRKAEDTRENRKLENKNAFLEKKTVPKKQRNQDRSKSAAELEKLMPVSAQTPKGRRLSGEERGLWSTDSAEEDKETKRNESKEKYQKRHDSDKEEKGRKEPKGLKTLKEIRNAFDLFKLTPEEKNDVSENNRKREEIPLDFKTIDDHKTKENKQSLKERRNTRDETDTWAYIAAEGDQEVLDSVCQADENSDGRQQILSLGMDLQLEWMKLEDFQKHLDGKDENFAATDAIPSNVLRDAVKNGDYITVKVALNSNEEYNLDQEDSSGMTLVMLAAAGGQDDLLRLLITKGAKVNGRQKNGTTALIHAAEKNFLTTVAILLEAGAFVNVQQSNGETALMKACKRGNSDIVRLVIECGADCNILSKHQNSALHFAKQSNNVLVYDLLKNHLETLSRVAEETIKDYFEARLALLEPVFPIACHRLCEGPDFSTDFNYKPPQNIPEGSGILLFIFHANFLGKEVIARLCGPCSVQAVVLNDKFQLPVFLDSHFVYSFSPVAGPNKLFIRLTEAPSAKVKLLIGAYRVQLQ
Sequence of DNA polymerase III PolC-type (Bacillus subtilis (strain 168)) (P13267 whole entry, looked up): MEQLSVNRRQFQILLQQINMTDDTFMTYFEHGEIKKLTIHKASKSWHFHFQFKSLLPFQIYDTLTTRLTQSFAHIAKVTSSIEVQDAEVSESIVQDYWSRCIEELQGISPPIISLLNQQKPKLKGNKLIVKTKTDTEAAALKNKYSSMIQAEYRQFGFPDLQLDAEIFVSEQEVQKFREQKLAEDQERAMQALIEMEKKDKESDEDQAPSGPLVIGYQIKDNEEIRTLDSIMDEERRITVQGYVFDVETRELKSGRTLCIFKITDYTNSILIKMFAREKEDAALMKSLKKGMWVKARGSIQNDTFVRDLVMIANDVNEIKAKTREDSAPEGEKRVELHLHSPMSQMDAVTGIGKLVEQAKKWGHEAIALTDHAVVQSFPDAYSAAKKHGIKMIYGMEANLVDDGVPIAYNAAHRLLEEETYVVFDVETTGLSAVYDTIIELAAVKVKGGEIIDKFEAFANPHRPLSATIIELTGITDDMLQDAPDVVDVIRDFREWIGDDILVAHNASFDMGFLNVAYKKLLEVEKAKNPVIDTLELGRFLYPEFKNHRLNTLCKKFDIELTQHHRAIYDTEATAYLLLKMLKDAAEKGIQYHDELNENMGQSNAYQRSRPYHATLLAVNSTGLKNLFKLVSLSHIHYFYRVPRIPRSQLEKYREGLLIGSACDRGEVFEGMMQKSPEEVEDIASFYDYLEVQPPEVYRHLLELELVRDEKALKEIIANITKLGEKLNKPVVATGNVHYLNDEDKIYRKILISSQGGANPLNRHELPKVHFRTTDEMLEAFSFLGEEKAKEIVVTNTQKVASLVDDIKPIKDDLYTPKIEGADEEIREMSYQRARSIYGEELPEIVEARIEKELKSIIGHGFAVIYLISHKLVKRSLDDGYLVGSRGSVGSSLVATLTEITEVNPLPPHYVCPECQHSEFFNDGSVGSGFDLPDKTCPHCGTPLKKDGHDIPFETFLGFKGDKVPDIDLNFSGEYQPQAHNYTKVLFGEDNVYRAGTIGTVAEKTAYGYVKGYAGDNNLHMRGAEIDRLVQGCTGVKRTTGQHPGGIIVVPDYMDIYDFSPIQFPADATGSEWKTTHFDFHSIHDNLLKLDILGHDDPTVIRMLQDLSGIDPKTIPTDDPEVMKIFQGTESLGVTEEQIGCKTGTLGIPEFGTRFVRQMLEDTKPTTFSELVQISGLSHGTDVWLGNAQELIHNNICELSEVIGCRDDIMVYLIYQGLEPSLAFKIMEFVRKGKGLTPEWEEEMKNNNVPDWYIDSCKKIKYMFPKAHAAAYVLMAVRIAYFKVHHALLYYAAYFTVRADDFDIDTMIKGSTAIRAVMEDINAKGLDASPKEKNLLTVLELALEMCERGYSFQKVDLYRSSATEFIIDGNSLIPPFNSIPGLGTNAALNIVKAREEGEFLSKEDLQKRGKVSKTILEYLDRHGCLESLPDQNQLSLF

`N#C/C(=C\c1ccc(-c2cc(Cl)ccc2Cl)o1)C(=O)Nc1cccc2ncccc12`: the Potency result in test [1], in [2], in test [3], in test [4], in [5] and in test [8] was “inactive” in each case. For the same compound, the Potency result in test [9], in test [10] and in test [11] was “inactive” each time. Moreover, the compound was called inactive in test [6] and in [7].
Turning to `NC[C@@H]1O[C@H](C23CC4CC(CC(C4)C2)C3)Cc2c1ccc(O)c2O`, the Potency entry in test [1], in test [4], in test [5], in test [8] and in [9] was “inactive” in each case. Further, the compound was called inactive in test [6] and in [7]. Besides, the Potency was 3.29 µM (active) in [12]; 3.7 µM (active) in test [13]; 20 µM (active) and inactive in test [10].
As to `CC(=O)/C=C1\C(=O)N(C)c2ccccc21`, the Potency entry in test [4], in [5], in test [14], in test [8], in test [9] and in test [10] was “inactive” each time. The call in test [6] and in [7] was inactive. For the same compound, the Potency in test [15] was 29.9 µM (active); in [11], 0.0532 µM (active).
`O=S(=O)(c1cccc2c(I)cccc12)N1CCCNCC1`: the result in test [16], in [6] and in test [7] was inactive. Besides, the Potency result in [1], in test [4], in test [5], in test [12], in test [13] and in test [8] was “inactive” throughout. In addition, the Potency entry in test [9] and in [10] was “inactive” each time.
As to `Cc1cc2c(cc1Cl)N(C(=O)Nc1ccc(Oc3cccnc3C)nc1)CC2`, the compound was called inactive in [16] and in [7]. Moreover, the Potency result in test [1], in test [4], in [5], in [8], in test [15] and in test [9] was “inactive” throughout. The Potency result in test [10] is “inactive”. Moreover, the Potency in [11] was 44.7 µM (active).
`O=C(/C=C/c1ccc(O)c(O)c1)OCCc1ccccc1`: the Potency entry in test [1], in test [4], in test [5], in test [8], in test [15] and in [9] was “inactive” throughout. The Potency in test [3] was 3.29 µM (active). In addition, the result in test [6] and in test [7] was inactive.
Take `O=C(CCCCCN1CCN(c2ccccc2-c2ccccc2)CC1)NC1CCCc2ccccc21` (stereo not drawn): the call in [16], in test [6] and in test [7] was inactive. Moreover, the Potency result in test [1], in test [4], in test [14], in test [8], in [15] and in test [9] was “inactive” in each case.
On to `O=[N+]([O-])c1ccc2c(c1)S(=O)(=O)C=C2`, for which the Potency entry in test [1], in test [4], in [5], in test [8], in test [9] and in test [10] was “inactive” in each case. In addition, in test [2], the Potency is 1.85 µM (active). The compound was called inactive in test [6] and in test [7].
On to `C=C/C(C)=C/[C@@]1(C)SC(=O)C(C)=C1O`, for which the Potency entry in test [17], in test [12] and in test [13] was “inactive” in each case. For the same compound, the Potency in [10] is 50.1 µM (active).
For the compound `CC12C(=O)OC(=O)C1(C)C1CCC2O1` (stereo not drawn), the Potency result in test [4], in test [5], in test [8], in test [15], in [10] and in test [11] was “inactive” each time. Besides, the result in test [6] and in [7] was inactive. For the same compound, the Potency in [12] was 3.29 µM (active); in test [13], 4.15 µM (active).
